Several values for one entry are separate records, joined by “and”; a condition that tells them apart may be missing. Equal values may be shown once. Results filed as inconclusive are left out. A call without a number means that no potency is given here. A structure can be active in one record and inactive in another. Activity calls are given as the source filed them. Calls come from the whole dose curve; as a rule, active = well fitted activation curve with a large enough effect in the repeat runs; inconclusive = weak or mixed curves, or effect the other way; inactive = no such curve, though single readings can be large or run the other way.
Potency is the fitted concentration of half-maximal effect.

The experiment deals with Estrogen receptor (Homo sapiens) (UniProt P03372). The experiment can be described thus: qHTS assay to identify small molecule agonists of the estrogen receptor alpha (ER-alpha) signaling pathway using the BG1 cell line (AID 743079). Note: nearly all actives have a fitted effect of over 20% in size. The following applies: BG1Luc4E2 cells, ERE-luciferase agonist, 22 h; series mostly up to 70.3 µM; activation: at the top concentration.
Chain of Estrogen receptor (Homo sapiens) (P03372 whole entry, looked up): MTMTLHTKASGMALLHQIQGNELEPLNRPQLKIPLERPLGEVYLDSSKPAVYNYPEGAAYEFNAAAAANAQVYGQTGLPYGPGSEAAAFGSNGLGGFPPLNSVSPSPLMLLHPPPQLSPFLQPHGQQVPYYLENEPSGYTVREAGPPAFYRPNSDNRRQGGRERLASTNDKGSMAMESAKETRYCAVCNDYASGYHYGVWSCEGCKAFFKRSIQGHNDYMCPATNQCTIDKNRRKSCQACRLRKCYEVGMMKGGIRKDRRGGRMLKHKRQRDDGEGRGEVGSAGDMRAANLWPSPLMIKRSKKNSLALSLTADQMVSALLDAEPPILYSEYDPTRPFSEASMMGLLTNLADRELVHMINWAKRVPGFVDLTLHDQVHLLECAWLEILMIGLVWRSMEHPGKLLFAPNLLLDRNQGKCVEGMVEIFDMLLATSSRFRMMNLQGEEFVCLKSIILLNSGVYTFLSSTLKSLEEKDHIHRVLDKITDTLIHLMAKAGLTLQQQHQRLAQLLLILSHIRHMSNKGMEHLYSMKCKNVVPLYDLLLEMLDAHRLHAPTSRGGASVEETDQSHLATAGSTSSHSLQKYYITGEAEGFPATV
For the compound `O=S1(=O)CCCO1`, the Potency result was “inactive”.
The same measure, in the same setting: for `CCOC(=O)C(C)Oc1ccc(Oc2cnc3cc(Cl)ccc3n2)cc1` (centres undefined) the value was “inactive”; for `COC(=O)CC(=O)OC`, “inactive”.
On the same count and under the same terms, under `C=C[Si](OCCOC)(OCCOC)OCCOC` stands “inactive”; under `CN(C)/N=N/c1nc[nH]c1C(N)=O`, “inactive”; under `c1ccc2c(c1)[nH]c1ccccc12`, “inactive”.
As to `CCCCCCC(C)O` (centres undefined), the Potency result was “inactive”.
Turning to `CCC/C=C/C=O`, the Potency entry is “inactive”.
Take `CCCCCCCCCCCCO`: the Potency result was “inactive”.
Same read-out and setting: under `CC(C)[N+](C)(CCOC(=O)C1c2ccccc2Oc2ccccc21)C(C)C` stands “inactive”; under `C/C=C/C(=O)N(CC)c1ccccc1C`, “inactive”.
For `COC(=O)c1ccc(C)cc1`, the “activation” value was 4.91% (inactive).
Regarding `CCc1cccc2c3c([nH]c12)C(CC)(CC(=O)O)OCC3` (centres undefined), the Potency result is “inactive”.
Turning to `CCCCCCCCCCCCCO`, the “activation” value was -7.81% [at 95 µM] (inactive).
Take `CC(C)=CCO`: the “activation” value was 2.85% [at 95 µM] (inactive).
As for `CC(=O)Oc1c(C)c(C)c2c(c1C)CC[C@@](C)(CCC[C@H](C)CCC[C@H](C)CCCC(C)C)O2`, the Potency entry was “inactive”.
The same measure, in the same setting: under `Cc1ccc(C(C)(C)C)cc1` stands “inactive”.
As to `CCO[Si](CCCNC(N)=O)(OCC)OCC`, the Potency result is “inactive”.
Still for that read-out and setting: for `OC[C@H]1O[C@@H]2O[C@H]3[C@H](O)[C@@H](O)[C@@H](O[C@H]4[C@H](O)[C@@H](O)[C@@H](O[C@H]5[C@H](O)[C@@H](O)[C@@H](O[C@H]6[C@H](O)[C@@H](O)[C@@H](O[C@H]7[C@H](O)[C@@H](O)[C@@H](O[C@H]1[C@H](O)[C@H]2O)O[C@@H]7CO)O[C@@H]6CO)O[C@@H]5CO)O[C@@H]4CO)O[C@@H]3CO` the value was 23.7 µM (active) and inactive; for `CC1(C)O[C@@H]2C[C@H]3[C@@H]4C[C@H](F)C5=CC(=O)C=C[C@]5(C)[C@@]4(F)[C@@H](O)C[C@]3(C)[C@]2(C(=O)CO)O1`, “inactive”; for `CCCCCCCC/C=C\CCCCCCCC(=O)O`, “inactive”.
On the same count and under the same terms, under `CN(C)C` stands “inactive”.
Take `CCC(Cc1c(I)cc(I)c(N)c1I)C(=O)O` (centres undefined): the “activation” value is 2.47% [at 32.5 µM] (inactive).
In the case of `Cc1ccc([N+](=O)[O-])c(C)c1`, the Potency result is “inactive and 68.6 µM (active)”.
Turning to `O=C1CCc2ccccc2O1`, the Potency result was “inactive”.
The same measure, in the same setting: for `[Na+]` the value was “inactive”.
Regarding `C1COCCN1`, the “activation” value was -1.1% (inactive).
Turning to `Nc1cc(Cl)c(N)c(Cl)c1`, the Potency entry is “inactive”.
As for `CC(C)(C)c1cccc(C(C)(C)C)c1O`, the Potency result is “inactive”.
Same read-out and setting: for `C=CCNCC=C` the value was “inactive”; for `FC(F)(F)C(Cl)Br` (centres undefined), “inactive”; for `CCCCCC1C(=O)CCC1CC(=O)OC` (centres undefined), “inactive”.
The same measure, in the same setting: for `NCCOCCO` the value was “inactive”; for `CNC[C@H](O)c1ccc(O)c(O)c1`, “inactive”; for `NCCS(=O)(=O)O`, “inactive”.
The same measure, in the same setting: under `Cc1ccc(S(=O)(=O)O)cc1C` stands “inactive”; under `CC1(C)C(C=C(Cl)Cl)C1C(=O)OCc1cccc(Oc2ccccc2)c1` (centres undefined), “inactive”; under `Cc1ccc(N)c([N+](=O)[O-])c1`, 38.1 µM (active) and inactive.
As for `O=C(O)c1cc(=O)[nH]c(=O)[nH]1`, the Potency entry was “inactive”.

For the origin of these results see PubChem BioAssay (Tox21).
